Calls of active or inactive are those of the source.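 Rule for the calls: active = Her2 level under about 52% in both replicate screens, with viability over 70% of control (limit read from the data); inconclusive = Her2 under the limit in one screen only, or viability under 70%; inactive = Her2 level above the set limit.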
Test system: not listed separately
Test: reducers of endogenous Her2 protein level, primary screen, SKBR3 breast tumor cells, AlphaScreen, ATP viability (AID 461);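 for Her2 level: lower value means less Her2 protein in the cells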;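 for viability: percent of carrier control wells set as 100% viability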
Details: 18-24 h, measured here: SKBR3 viability, ATP luminescence, at 10 µM
For O=C(CS(=O)(=O)c1cn(Cc2ccc(Cl)cc2)c2ccccc12)N1CCCC1, the viability was 81.5%.
With O=c1c2cc(N3CCOCC3)ccc2[nH]c(=S)n1CCCN1CCCC1 the viability was 89%.
For CCOC(=O)c1[nH]c(C)c(C(=O)Nc2ccc(C)c(Cl)c2)c1C, the viability was 94%.
CSc1nnc(-c2nnc(SC)n2-c2ccccc2)n1-c1ccccc1 gave a viability of 87%.
Work on COc1ccc(C(=O)NCc2ccccc2OC)cc1 yielded a viability of 110%.
CCOC(=O)c1[nH]c(C)c(C(=O)N2CCN(C(=O)c3ccco3)CC2)c1C gave a viability of 88.5%.
O=C(O)c1oc2ccccc2c1-n1cccc1 showed a viability of 102%.
With Cc1nn(-c2ccc(F)cc2)c(C)c1NS(=O)(=O)c1ccc(Cl)cc1 the viability was 106%.
Work on O=C(CSc1nnc(-c2ccccc2)c(-c2ccccc2)n1)N1CCOCC1 yielded a viability of 97%.
For O=C(NCCCNC(=O)c1ccccn1)c1ccccn1, the viability was 106%.
With Cn1c(=O)c2[nH]c(NCC3CCCO3)nc2n(-c2ccccc2)c1=O (stereo not given) the viability was 94.5%.
For CCOC(=O)c1c(C)[nH]c(C=Nc2ccccc2)c1O, the viability was 94%.
With COc1ccc(-n2c(SCc3ccc(C#N)cc3)nnc2-c2ccccn2)cc1 the viability was 82.5%.
Compound O=C(O)c1ccc2c(c1)N(Cc1ccccc1F)C(=O)c1ccccc1S2=O (stereo not given) has a viability of 96%.
Cc1onc(-c2ccccc2Cl)c1C(=O)Nc1cccc(-c2cn3cccnc3n2)c1 showed a viability of 104%.
With COc1cc(OC)cc(C(=O)NCCN2CCOCC2)c1 the viability was 105%.
Work on Cn1c(=O)[nH]c(=O)c2c1nc(N1CCNCC1)n2CCOc1ccccc1 yielded a viability of 79.5%.
With COc1ccc(CC(NC(C)=O)C(=O)NC2CCN(c3nc(C)cc(C)c3C#N)CC2)c(OC)c1 (stereo not given) the viability was 102%.
Compound C[C@H](NC(=O)NCc1cccs1)C(=O)O has a viability of 104%.
With O=C(CCS(=O)(=O)c1cc(Br)cc2c1N(C(=O)C1CC1)CC2)NCC1CCCO1 (stereo not given) the viability was 122%.
Compound CCC1CCCCN1C(=O)Cn1c(C(=O)OC)cc2sc(Cl)cc21 (stereo not given) has a viability of 76.5%.
CC(=O)c1cnc2cc(-c3ccccc3)nn2c1C gave a viability of 91.5%.
CCOC(=O)C1CCN(S(=O)(=O)c2cc(Cl)c(C)cc2OC)CC1 gave a viability of 90%.
For CCCN1CCN(C(=O)Cn2c(=O)oc3cc(S(=O)(=O)NCc4ccccc4)ccc32)CC1, the viability was 92.5%.
Compound COc1ccc(S(=O)(=O)N2CCC(C(=O)c3ccc4c(c3)OCCO4)CC2)cc1 has a viability of 88.5%.
With CCCC(=O)Nc1nnc(CC(=O)OCC)s1 the viability was 111%.
c1ccc(OCCCn2nnc(-c3cccnc3)n2)cc1 gave a viability of 110%.
CC(=O)N1C(=O)N(C)C2C1N(C(C)=O)C(=O)N2C (stereo not given) gave a viability of 125%.
COc1cccc(NC(=O)N2CCCC2C(=O)NC(C)C)c1 (stereo not given) showed a viability of 112%.
Work on c1ccc2ncc(-n3cnnn3)cc2c1 yielded a viability of 99.5%.
In the case of CC(=O)Nc1ccc(OC(=O)c2cccnc2)cc1, the viability is reported as 111%.
O=C(CN1C(=O)c2cccc3cccc1c23)N1CCN(c2ccccc2)CC1 showed a viability of 100%.
Compound CSc1ccccc1NC(=O)c1c(Br)cnn1C has a viability of 89.5%.
Compound O=C(c1ccccc1Oc1nnnn1-c1ccccc1)N1CCOCC1 has a viability of 89.5%.
O=C(CSc1nnc(COc2ccc(Cl)cc2)o1)N1CCN(c2ccccc2)CC1 gave a viability of 100%.
CCOC(=O)c1ccccc1NC(=O)Cn1cnc2c(cnn2-c2ccc(OC)cc2)c1=O gave a viability of 89.5%.
In the case of COC(=O)c1c(C)oc2ccc(NS(=O)(=O)c3cccs3)cc12, the viability is reported as 106%.
With COc1cc2[nH]c(=O)n(CCC(=O)N3CCc4ccccc4C3)c(=O)c2cc1OC the viability was 102%.
With CCOC(=O)c1c(NC(=O)CSc2nnc(-c3cccnc3)o2)sc(C)c1C the viability was 120%.
With CC1CCN(C(=O)CSc2nnc(-c3ccc(S(=O)(=O)N4CCOCC4)cc3)n2C)CC1 the viability was 108%.

Target: Receptor tyrosine-protein kinase erbB-2 (Homo sapiens) (UniProt P04626)
Sequence (P04626 whole entry, looked up): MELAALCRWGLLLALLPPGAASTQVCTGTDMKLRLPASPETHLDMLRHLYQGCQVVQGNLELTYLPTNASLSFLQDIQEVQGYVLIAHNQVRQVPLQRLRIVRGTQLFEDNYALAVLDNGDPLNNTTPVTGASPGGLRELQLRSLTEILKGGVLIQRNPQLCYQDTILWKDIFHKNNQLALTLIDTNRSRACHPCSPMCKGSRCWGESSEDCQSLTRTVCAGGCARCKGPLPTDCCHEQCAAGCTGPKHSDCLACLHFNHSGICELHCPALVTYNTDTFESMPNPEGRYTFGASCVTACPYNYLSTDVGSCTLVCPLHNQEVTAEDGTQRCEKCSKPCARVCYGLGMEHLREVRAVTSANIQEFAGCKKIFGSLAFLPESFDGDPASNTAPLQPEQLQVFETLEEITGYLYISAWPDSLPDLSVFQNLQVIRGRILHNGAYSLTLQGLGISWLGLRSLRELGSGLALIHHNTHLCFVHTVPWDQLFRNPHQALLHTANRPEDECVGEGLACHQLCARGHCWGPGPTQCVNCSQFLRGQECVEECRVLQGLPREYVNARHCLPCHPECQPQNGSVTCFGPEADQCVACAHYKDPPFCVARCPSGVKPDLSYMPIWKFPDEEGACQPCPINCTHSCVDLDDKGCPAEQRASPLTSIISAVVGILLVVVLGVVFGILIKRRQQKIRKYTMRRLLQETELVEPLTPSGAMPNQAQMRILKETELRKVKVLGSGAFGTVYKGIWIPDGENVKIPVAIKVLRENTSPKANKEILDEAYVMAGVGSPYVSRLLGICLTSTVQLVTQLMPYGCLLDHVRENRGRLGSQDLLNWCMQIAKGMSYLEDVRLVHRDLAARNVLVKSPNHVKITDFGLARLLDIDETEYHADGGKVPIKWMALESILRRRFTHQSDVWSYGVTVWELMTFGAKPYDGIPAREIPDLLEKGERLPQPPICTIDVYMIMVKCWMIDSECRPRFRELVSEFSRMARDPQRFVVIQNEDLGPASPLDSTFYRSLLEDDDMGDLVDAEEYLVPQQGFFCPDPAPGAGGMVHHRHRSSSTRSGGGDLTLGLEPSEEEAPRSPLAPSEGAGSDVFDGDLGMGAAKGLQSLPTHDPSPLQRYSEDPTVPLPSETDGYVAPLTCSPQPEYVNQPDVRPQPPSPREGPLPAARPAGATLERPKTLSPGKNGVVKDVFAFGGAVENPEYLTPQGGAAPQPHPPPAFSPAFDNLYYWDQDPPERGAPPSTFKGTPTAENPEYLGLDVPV
Test: as above
Details: 18-24 h, at 10 µM, stronger effect = lower value
For O=C(CS(=O)(=O)c1cn(Cc2ccc(Cl)cc2)c2ccccc12)N1CCCC1, the Her2 level was 92% (inactive).
With O=c1c2cc(N3CCOCC3)ccc2[nH]c(=S)n1CCCN1CCCC1 the Her2 level was 78% (inactive).
For CCOC(=O)c1[nH]c(C)c(C(=O)Nc2ccc(C)c(Cl)c2)c1C, the Her2 level was 88% (inactive).
For CSc1nnc(-c2nnc(SC)n2-c2ccccc2)n1-c1ccccc1, the Her2 level was 83.5% (inactive).
For COc1ccc(C(=O)NCc2ccccc2OC)cc1, the Her2 level was 100% (inactive).
With CCOC(=O)c1[nH]c(C)c(C(=O)N2CCN(C(=O)c3ccco3)CC2)c1C the Her2 level was 95.5% (inactive).
With O=C(O)c1oc2ccccc2c1-n1cccc1 the Her2 level was 86.5% (inactive).
For Cc1nn(-c2ccc(F)cc2)c(C)c1NS(=O)(=O)c1ccc(Cl)cc1, the Her2 level was 85% (inactive).
In the case of O=C(CSc1nnc(-c2ccccc2)c(-c2ccccc2)n1)N1CCOCC1, the Her2 level is reported as 93% (inactive).
With O=C(NCCCNC(=O)c1ccccn1)c1ccccn1 the Her2 level was 75% (inactive).
For Cn1c(=O)c2[nH]c(NCC3CCCO3)nc2n(-c2ccccc2)c1=O (stereo not given), the Her2 level was 81% (inactive).
With CCOC(=O)c1c(C)[nH]c(C=Nc2ccccc2)c1O the Her2 level was 91.5% (inactive).
For COc1ccc(-n2c(SCc3ccc(C#N)cc3)nnc2-c2ccccn2)cc1, the Her2 level was 91.5% (inactive).
With O=C(O)c1ccc2c(c1)N(Cc1ccccc1F)C(=O)c1ccccc1S2=O (stereo not given) the Her2 level was 83.5% (inactive).
With Cc1onc(-c2ccccc2Cl)c1C(=O)Nc1cccc(-c2cn3cccnc3n2)c1 the Her2 level was 84% (inactive).
In the case of COc1cc(OC)cc(C(=O)NCCN2CCOCC2)c1, the Her2 level is reported as 92% (inactive).
With Cn1c(=O)[nH]c(=O)c2c1nc(N1CCNCC1)n2CCOc1ccccc1 the Her2 level was 108% (inactive).
In the case of COc1ccc(CC(NC(C)=O)C(=O)NC2CCN(c3nc(C)cc(C)c3C#N)CC2)c(OC)c1 (stereo not given), the Her2 level is reported as 100% (inactive).
With C[C@H](NC(=O)NCc1cccs1)C(=O)O the Her2 level was 98.5% (inactive).
With O=C(CCS(=O)(=O)c1cc(Br)cc2c1N(C(=O)C1CC1)CC2)NCC1CCCO1 (stereo not given) the Her2 level was 110% (inactive).
With CCC1CCCCN1C(=O)Cn1c(C(=O)OC)cc2sc(Cl)cc21 (stereo not given) the Her2 level was 103% (inactive).
With CC(=O)c1cnc2cc(-c3ccccc3)nn2c1C the Her2 level was 110% (inactive).
For CCOC(=O)C1CCN(S(=O)(=O)c2cc(Cl)c(C)cc2OC)CC1, the Her2 level was 92.5% (inactive).
With CCCN1CCN(C(=O)Cn2c(=O)oc3cc(S(=O)(=O)NCc4ccccc4)ccc32)CC1 the Her2 level was 95% (inactive).
In the case of COc1ccc(S(=O)(=O)N2CCC(C(=O)c3ccc4c(c3)OCCO4)CC2)cc1, the Her2 level is reported as 108% (inactive).
In the case of CCCC(=O)Nc1nnc(CC(=O)OCC)s1, the Her2 level is reported as 108% (inactive).
In the case of c1ccc(OCCCn2nnc(-c3cccnc3)n2)cc1, the Her2 level is reported as 87.5% (inactive).
With CC(=O)N1C(=O)N(C)C2C1N(C(C)=O)C(=O)N2C (stereo not given) the Her2 level was 104% (inactive).
In the case of COc1cccc(NC(=O)N2CCCC2C(=O)NC(C)C)c1 (stereo not given), the Her2 level is reported as 78% (inactive).
In the case of c1ccc2ncc(-n3cnnn3)cc2c1, the Her2 level is reported as 105% (inactive).
With CC(=O)Nc1ccc(OC(=O)c2cccnc2)cc1 the Her2 level was 116% (inactive).
For O=C(CN1C(=O)c2cccc3cccc1c23)N1CCN(c2ccccc2)CC1, the Her2 level was 103% (inactive).
For CSc1ccccc1NC(=O)c1c(Br)cnn1C, the Her2 level was 94.5% (inactive).
In the case of O=C(c1ccccc1Oc1nnnn1-c1ccccc1)N1CCOCC1, the Her2 level is reported as 84% (inactive).
For O=C(CSc1nnc(COc2ccc(Cl)cc2)o1)N1CCN(c2ccccc2)CC1, the Her2 level was 83% (inactive).
For CCOC(=O)c1ccccc1NC(=O)Cn1cnc2c(cnn2-c2ccc(OC)cc2)c1=O, the Her2 level was 91.5% (inactive).
In the case of COC(=O)c1c(C)oc2ccc(NS(=O)(=O)c3cccs3)cc12, the Her2 level is reported as 94.5% (inactive).
For COc1cc2[nH]c(=O)n(CCC(=O)N3CCc4ccccc4C3)c(=O)c2cc1OC, the Her2 level was 106% (inactive).
For CCOC(=O)c1c(NC(=O)CSc2nnc(-c3cccnc3)o2)sc(C)c1C, the Her2 level was 104% (inactive).
For CC1CCN(C(=O)CSc2nnc(-c3ccc(S(=O)(=O)N4CCOCC4)cc3)n2C)CC1, the Her2 level was 109% (inactive).

— PubChem BioAssay
